This is an account of results in PubChem BioAssay (NCATS).

Values joined by “and” are separate entries in the source; they are usually repeats but may differ in a detail not shown here. Identical values can stand only once. Records with an inconclusive call do not appear. Active and inactive are the calls of the source. Calls come from the whole dose curve; as a rule, active = well fitted inhibition curve with a large enough effect; inconclusive = small, poorly fitted or top-dose-only effect; inactive = flat fitted curve, though single readings scatter.
% is set by controls: 0 for no effect and ±100 for the full control effect; potency is the fitted concentration of half-maximal effect.

A short description of this experiment: qHTS assay for small molecule disruptors of mitochondrial membrane potential screened against the NCATS CANVASS Library (AID 1347389). Note: nearly all actives have a fitted effect of over 60% in size. Particulars: HepG2 mitochondrial membrane potential, m-MPI red/green ratio, 1.5 h; series mostly up to 46.1 µM; activity change, negative = depolarization: at the top concentration. Put shortly:
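Mitochondrial membrane potential in HepG2: 1 h compound treatment (11-point concentration series), 30 min m-MPI dye at 37C, then dual fluorescence of J-aggregates (ex 540/em 590) and monomers (ex 490/em 535); lower red/green ratio indicates depolarization.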
As for `O[C@H]1C=C2[C@H]3CN(Cc4cc5c(cc43)OCO5)[C@H]2C[C@@H]1O`, the “activity change, negative = depolarization” value (“activity change” for short) was -6.74% (inactive).
As to `CC[C@@H](c1cc(OC)c(OC)cc1OC)[C@H](C)[C@@H](/C(C)=C/c1cc(OC)c(OC)cc1OC)c1cc(OC)c(OC)cc1OC`, the Potency is 23.4 µM (active) and 20.9 µM (active).
Turning to `C/C=C/c1cc2c(c(=O)o1)C(=O)[C@@H](O)[C@H](C)O2`, the “activity change” value was -6.3% (inactive).
Same read-out and setting: the same measure for `CN1CCc2cc3c(c4c2C1(C)C(=O)c1cc(O)ccc1-4)OCO3` (configuration not stated): -9.51% (inactive); for `COc1cc2c(cc1OC)[C@@H](c1ccc3c(c1)OCO3)C(C)[C@@H](C)C2=O` (some centres not stated): -18.4% (inactive); for `COc1cc2oc3ccccc3c(=O)c2cc1OC`: -24.8% [at 91.4 µM] (inactive).
As to `COc1cc2ccc(=O)oc2c(O)c1O[C@@H]1O[C@H](CO)[C@@H](O)[C@H](O)[C@H]1O`, the “activity change” value is -0.0658% [at 27.5 µM] (inactive).
Same read-out and setting: the same measure for `O=C1CCC(=O)N(O)CCCCCNC(=O)CCC(=O)N(O)CCCCCNC(=O)CCC(=O)N(O)CCCCCN1`: 0.739% (inactive); for `C=C1C[C@H]2O[C@@H]3[C@@H]4[C@H](CC[C@@](C)(O)[C@@H]42)[C@H](C)COC3(C)[C@@H](OC(=O)CCCCCCC)C[C@H]1O` (some centres not stated): 17.3% (inactive); for `CC1=C(C)C(=O)OC(C(C)C2(O)CCC3C4C5OC5C5(O)CC=CC(=O)C5(C)C4CCC32C)C1` (configuration not stated): 14.1% (inactive).
Same read-out and setting: the same measure for `COc1cc(C2C3=C(Cc4cc5c(cc42)OCO5)C(=O)OC3)cc(OC)c1OC` (configuration not stated): -1.35% (inactive); for `CO[C@@H]1[C@H](O)[C@@H](C)O[C@@H](OC[C@@H]2C(C)OC(=O)/C=C/[C@H](C)C(O[C@@H]3O[C@H](C)CC4(OC(=O)O[C@@H]4C)C3O)[C@@H](C)CC(C)C(=O)/C=C/[C@H]3OC23)[C@@H]1OC` (some centres not stated): 13.1% (inactive).
